Assay results taken from PubChem BioAssay AID652176 (Sanford-Burnham Center for Chemical Genomics, 2013).
In all, about 2,400 compounds went through this assay and about 25 (1%) were called active. The list is a sample of the results. Values without a mark were called inactive.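 The calls were made as follows: active = replicate-average signal at least 3 plate SD below neutral wells, shown as high inhibition, flagging enzyme-inhibiting false positives; inactive = the rest.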

system: Beta-galactosidase (Escherichia coli), counter-screen for EBI2 antagonists; test: inhibitors of purified bacterial beta-gal – biochemical, luminescence, single concentration, counter-screen for EBI2 antagonist project, confirmation (AID 652176); conditions: luminescent Galacton Star, 15 min, at 5 µM, stronger effect = higher value;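 also: 0% = DMSO wells with enzyme and 100% = wells lacking enzyme; higher means stronger loss of beta-gal luminescence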

Compared with `COc1cc(/C=C(\C#N)C(=O)Nc2ccc3ccccc3c2)c([N+](=O)[O-])cc1OC`, `COc1ccc(Nc2cc(Sc3ccc(OC)cc3)ncn2)cc1` is higher in inhibition: -8.92% for the first, 8.03% for the second.

Compared with `CC(C)N(Cc1ccccc1)C(=S)Nc1ccc(OC(F)F)cc1`, `Cc1ccc(O/C=C2\OC(=O)c3ccccc32)cc1` is lower in inhibition: 7.71% for the first, -6.52% for the second.

Compared with `Cc1ccc(S(=O)(=O)NCCNC(C)c2ccc(Br)cc2)cc1` (centres undefined), `Cc1ccc(CSCCNC(=O)CN(c2ccc(F)cc2)S(C)(=O)=O)cc1` is lower in inhibition: 4.8% for the first, 3.75% for the second.

Compared with `Cc1cccc(C)c1-n1nnnc1C(CCc1ccccc1)N1CCN(C/C=C/c2ccccc2)CC1` (centres undefined), `FC(F)(F)Oc1ccccc1C(c1nnnn1C1CCCCC1)N1CCN(C/C=C/c2ccccc2)CC1` (centres undefined) is higher in inhibition: -14.6% for the first, 3.49% for the second.

Compared with `Cc1cccc(-n2c(O)c(C=Nc3ccccc3N)c(=O)[nH]c2=O)c1`, `Cc1nc2ccc(C(=O)N3CCN(c4ccccc4)CC3)cc2s1` is lower in inhibition: 1.72% for the first, -10.1% for the second.

Compared with `CC(C)Cc1ccc(-c2cc3nc(NCc4cccc(Cl)c4)ccn3n2)cc1`, `O=C(CSc1ccccc1)Nc1cc(Cl)ccc1Oc1ccccc1` is higher in inhibition: -21.1% for the first, -9.14% for the second.

Compared with `Fc1ccc(N2CCN(Cc3cnc(Oc4ccc(Br)cc4)s3)CC2)cc1`, `O=C(c1cc2cc(F)ccc2[nH]1)N1CCN(c2ccc(F)cc2)CC1` is lower in inhibition: 3.88% for the first, 1.06% for the second.

Compared with `COc1ccc([C@H]2CC(=O)C=C(/C=C/c3ccc(Cl)cc3)C2)cc1`, `COc1ccc([C@H]2CC(=O)C=C(c3ccc(C)cc3)C2)cc1` is higher in inhibition: -9.12% for the first, 5.89% for the second.

Compared with `COc1ccccc1N1CCN(C(=O)c2cc(-c3ccc(Br)cc3)on2)CC1`, `O=C(c1ccc(-n2cnnn2)cc1)N1CCN(C(c2ccccc2)c2ccccc2)CC1` is lower in inhibition: 9.03% for the first, 5.89% for the second.

Going from `CC1CCc2sc3nc(N4CCN(CCO)CC4)n4ncnc4c3c2C1` (centres undefined) to `CCOC(=O)N1CCN(C(=O)COc2ccc(Cl)cc2C)CC1`, the inhibition rises from -1.4% to 11%.

Going from `Cc1ccc(N2CC(C(=O)Nc3ccc(S(=O)(=O)N4CCCC4)cc3)CC2=O)cc1C` (centres undefined) to `COc1ccc(OC)c(C(=O)c2coc3ccc(O)c(CN4CCOCC4)c23)c1`, the inhibition rises from 2.23% to 3.81%.

Compared with `Cc1ccc2oc(=O)c3cnn(CC(=O)N(Cc4ccco4)C4CCCCC4)c3c2c1`, `CCOC(=O)N1CCN(C(=O)COc2ccc(Br)cc2)CC1` is higher in inhibition: -17.5% for the first, 2.79% for the second.
